DT40 TDP1 CPT = DT40-hTDP1 cell growth loss with CPT; chicken DT40 Tdp1-/-;hTDP1 cells + 20 nM CPT, ATP luminescence, 48 h; Potency, µM (highest dose often 46.2 µM), usual class: inhibitors; hit rate 12% among 420,000; note: nearly all actives have a fitted effect of over 55% in size
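Chicken DT40 Tdp1-/- cells complemented with human TDP1, 400 cells/well, exposed to compounds plus 20 nM camptothecin for at least 48 h at 37 C; viability read as ATP content by CellTiter-Glo luminescence.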
DT40 TDP1 no CPT = qHTS for Inhibitors of human tyrosyl-DNA phosphodiesterase 1 (TDP1): qHTS in cells in absence of CPT; Potency, µM (top dose mostly 46.2 µM), usual class: inhibitors; hit rate 15% among 420,000; DT40 Tdp1-/- hTDP1 cells, no CPT, ATP luminescence, 48 h; note: nearly all actives have a fitted effect of over 55% in size
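Stably hTDP1-transfected Tdp1-null chicken DT40 cells were treated with library compounds minus camptothecin and grown for at least 48 hr at 37 °C, after which cellular ATP was quantified by luminescence.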
HT1080 IDH1KD tx = toxicity to HT-1080 IDH1 knockdown cells (counter line); HT-1080 IDH1 knockdown viability, ATP luminescence, 48 h; Potency, µM (top dose mostly 46.1 µM), most hits filed as cytotoxic; hit rate 2% among 360,000; AID 686971
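HT-1080-IDH1KD cells (IDH1 knocked down), 750/well in RPMI with 5% FBS, treated with compound 48 h at 37 degrees C. Viability by CellTiter-Glo luminescence, normalised to DMSO and no-cell wells; concentration-response curves classed.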
IL-1B inflam inh = inflammasome signaling inhibition, IL-1 beta readout; AID 743279; THP-1 LPS/ATP IL-1B secretion, AlphaLISA, 16 h; stronger effect = lower value; hit rate 4.7% among 360,000; activity change, % at 57.5 µM; in the data active = activity change below about -50%; inconclusive = mostly about -30% to -49%
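THP-1 cells pretreated 1 hr with compounds (up to 57.5 uM final), then stimulated with LPS (250 ng/mL final) plus ATP (1.25 mM final); secreted IL-1B measured by AlphaLISA after 16 hr, decreased signal indicating inhibition.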
HT1080-NT tox = kills 2HG-producing HT-1080-NT fibrosarcoma cells. HT-1080-NT fibrosarcoma viability, CellTiter-Glo ATP luminescence, 48 h. Potency, µM (highest dose often 46.1 µM), actives largely listed as cytotoxic. hit rate 1.6% among 360,000. AID 686970;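 note: NT is the 2HG producing partner of a matched IDH1 knockdown line; nearly all actives have a fitted effect of over 55% in size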
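HT-1080-NT; 750 cells/well; 5% FBS RPMI; 48 h compound, 37 degrees C; CellTiter-Glo luminescence; curve fitting and curve-class assignment.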
A number is an active result; – = inactive; ? = inconclusive; · = no result given; ! = not confirmed by another sample; [ ] = dose if it differs, or a comment. This is a sample that favours compounds with a hit; in the whole collection about 19% have one here. Unless noted, calls come from the whole dose curve; as a rule, active = well fitted curve in the direction sought with a large enough effect; inconclusive = small, poorly fitted or top-dose-only effect, or another doubt; inactive = no such curve, though single readings can be large; an effect the other way counts as inactive or inconclusive.

SMILES	DT40 TDP1 CPT	DT40 TDP1 no CPT	HT1080 IDH1KD tx	IL-1B inflam inh	HT1080-NT tox
CC(C)NCC(O)COc1cccc2ccccc12 (centres undefined)	16µM!	16µM!	·	–	·
COc1cc2c(cc1OC)C(C)N(C(=O)c1c(-c3ccccc3)noc1C)CC2 (centres undefined)	18µM	13µM	23µM	–	?
Cc1cc(OCCCCN2C(=O)NC(C)(C)C2=O)ccc1[N+](=O)[O-]	?	12µM	–	–	–
CCOc1ccc(S(=O)(=O)NCCC(=O)Nc2cccc(C(=O)OC)c2)cc1	–	–	–	-74	–
COC(=O)c1cc(Cl)c(NC(=O)c2ccc(F)cc2)cc1OC	–	–	?	–	?
Cc1cc(C(O)c2ncc(-c3ccccc3F)[nH]2)ccc1F (centres undefined)	–	?	–	–	–
O=S1(=O)CCOC[C@H](Cc2ccccc2)N1Cc1cccc(C(F)(F)F)c1	18µM	?	–	–	–
Cc1cccc(Cn2cc(S(=O)(=O)c3cccc(Cl)c3)c(=O)c3cc(F)c(N4CCOCC4)cc32)c1	–	–	·	·	·
c1ccc(-c2nc(NCC3CCCO3)c3ccccc3n2)nc1 (centres undefined)	5.17µM	4.61µM	–	–	?
CCOC(=O)CNC(=O)CSc1nnc(C)c(=O)[nH]1	–	–	–	–	–
COc1ccccc1/C=C/C1(C(=O)NC2CCCC2)CC(=O)N1c1ccc(F)cc1 (centres undefined)	18µM	?	8.2µM	-89	?
O=C(c1ccc2c(c1)N(Cc1ccccc1F)C(=O)c1ccccc1S2(=O)=O)N1CCC(Cc2ccccc2)CC1	16µM	21µM	·	·	·
CC(C(=O)Nc1ccccc1)C(=O)Nc1ccccc1	–	–	–	–	–
O=C(COc1ccc(S(=O)(=O)NC2CCCCC2)cc1)N1CCN(c2ccc(F)cc2)CC1	16µM	21µM	–	–	?
Cc1c(C(=O)N(C)Cc2cscn2)sc2ncnc(NC[C@H]3CCc4ccccc4O3)c12	–[9.04 µM]	?	·	·	·
COc1cc(/C=N/N=C2/C(=O)Nc3ccccc32)ccc1O	–	–	–	?	–
O=C(COc1ccccc1[N+](=O)[O-])c1ccccc1	3.7µM	5.2µM	?	–	?
CC1(C)OB(c2cnc(C#N)nc2)OC1(C)C	–	–	–	·	–
COC(=O)c1ccc(C)c(NC(=O)COC(=O)C2CC3CCCC(C2)C3=O)c1 (centres undefined)	–	–	–	–	–
COc1ccc(NCc2nnc3n2CCCCC3)c(OC)c1	–	–	·	·	·
CSc1ccc(C2CC(=O)Oc3c2c(=O)n(C)c2ccccc32)cc1 (centres undefined)	–	–	·	·	·
COC1=C(Nc2ccc(OC)cc2)C(=O)c2ccccc2C1=O	29µM	15µM	–	?	–
COc1ccc(C#Cc2ccc(C3=CC(=O)CC(C)(C)C3=O)cc2)cc1	?	16µM	–	–	–
Cc1cc(C)cc(NC(=O)Cn2nnc(C(=O)NCc3ccc(F)cc3)c2N)c1	20.6µM	?	–	–	–
CC(C)Oc1ccc(Cc2c(O)nc(NCCCN(C)C)[nH]c2=O)cc1	–	–	–	–	–
SMILES	DT40 TDP1 CPT	DT40 TDP1 no CPT	HT1080 IDH1KD tx	IL-1B inflam inh	HT1080-NT tox
CCOCCOc1nc2c(c(=O)n(C)c(=O)n2C)n1CCc1ccccc1	18µM	21µM	–	–	–
Cc1nc(N2CCN(C)CC2)c2sc(=S)n(-c3ccccc3)c2n1	?	?	–	–	–
O=C(NCc1ccccc1)C(c1ccccc1)n1c(=O)c(-c2ccco2)nc2ccccc21 (centres undefined)	?	21µM	–	–	–
COc1ccc(C2CC(c3ccccc3)=NN2C(=O)COC(=O)c2cccc(O)c2)cc1 (centres undefined)	?	?	?	–	?
CCN(C(=O)COC(=O)c1cc2ccccc2cc1OC)c1c(N)n(Cc2ccccc2)c(=O)[nH]c1=O	?	?	–	–	–
O=S(=O)(Cc1cc(NCc2ccccc2)nc(-c2ccncc2)n1)c1ccccc1	–	–	–	–	–

Screening data as filed in PubChem BioAssay.
